Source: PubChem BioAssay (National Center for Advancing Translational Sciences (NCATS))
TsaE inh: inhibitors of E. coli YjeE (TsaE). purified YjeE enzyme, qHTS inhibition assay. Potency, µM. actives 0.05% (n = 71,000). AID 605
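Purified YjeE (10 uM) with BODIPY Texas Red-labeled ADP probe (2 uM); compounds pin-transferred, 15 min at room temperature. Binding inhibition read as decreased fluorescence polarization; ADP titration as control.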
TSHR ag: activates the human thyroid stimulating hormone receptor | Potency, µM (highest dose often 57.1 µM), without a hit: at the highest dose activation, usual class: activators | HEK293-CNG-TSHR cells (CNG channel as cAMP sensor), membrane potential dye, cAMP | actives 0.48% (n = 73,000) | P16473; active means well fitted activation curve with a large enough effect in the main read-out, with a control signal flat, not every such curve was filed as active; inconclusive means small, poorly fitted or top-dose-only effect, or a change in a side signal; inactive means no such curve, though single readings can be large or run the other way; % of control where 0% means no effect;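 further: the control signal comes from parental cells without the receptor; potency means the concentration at half of the fitted maximal effect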
Target sequence (P16473 whole entry, looked up): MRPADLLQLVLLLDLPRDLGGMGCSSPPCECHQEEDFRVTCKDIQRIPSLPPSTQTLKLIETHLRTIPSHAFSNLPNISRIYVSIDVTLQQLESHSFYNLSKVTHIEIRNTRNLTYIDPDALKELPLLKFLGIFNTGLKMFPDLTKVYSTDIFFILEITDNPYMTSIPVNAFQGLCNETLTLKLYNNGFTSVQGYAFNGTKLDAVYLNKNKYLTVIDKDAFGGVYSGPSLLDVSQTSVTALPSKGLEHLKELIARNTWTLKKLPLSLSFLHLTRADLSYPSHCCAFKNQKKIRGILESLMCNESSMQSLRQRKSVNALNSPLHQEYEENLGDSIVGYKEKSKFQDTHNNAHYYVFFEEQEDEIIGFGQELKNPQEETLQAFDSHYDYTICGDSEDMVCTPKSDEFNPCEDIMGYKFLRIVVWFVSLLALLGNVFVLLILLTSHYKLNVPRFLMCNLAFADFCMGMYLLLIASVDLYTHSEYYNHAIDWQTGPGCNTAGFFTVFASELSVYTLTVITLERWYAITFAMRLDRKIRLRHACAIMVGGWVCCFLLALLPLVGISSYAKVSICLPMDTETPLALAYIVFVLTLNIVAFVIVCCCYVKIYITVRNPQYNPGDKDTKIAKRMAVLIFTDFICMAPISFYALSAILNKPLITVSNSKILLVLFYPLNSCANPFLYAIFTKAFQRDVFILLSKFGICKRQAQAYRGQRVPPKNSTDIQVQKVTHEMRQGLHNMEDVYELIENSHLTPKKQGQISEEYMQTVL
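HEK 293 cells stably expressing TSHR and a cAMP-gated CNG channel; parental CNG-only cells as counterscreen. Cells preloaded 60 min with membrane potential dye plus 100 uM RO 20-1724, then compound 30 min; fluorescence read at 590 nm.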
DNA Pol III inh: blocks replication by bacterial DNA polymerase III holoenzyme; reconstituted DNA polymerase III holoenzyme replication, biochemical; Potency, µM (series often up to 57.1 µM), for the others: at the highest dose activity change, negative = inhibition; actives 0.25% (n = 71,000); AID 603; further: potency means the concentration at half of the fitted maximal effect; on the % scale 0 is the no-effect control and ±100 the full control effect
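Reconstituted *E. coli* holoenzyme (0.35 nM Pol III, 1 nM beta, 154 nM SSB, 2 nM primase) was preincubated with compound for 15 min at RT. Synthesis on 1.4 nM ssM13Gori ran 35 min, then was stopped with PicoGreen/EDTA and read as dsDNA fluorescence.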
BRCT inh red: BRCT-phosphoprotein interaction inhibition (red fluorophore); P38398; BRCT-phosphopeptide binding, red fluorescence polarization; Potency, µM (top dose mostly 76.9 µM), for inactives: top-dose activity change, negative = inhibition, hits mostly inhibitors; actives 0.03% (n = 75,000); AID 892; further: on the % scale 0 is the no-effect control and ±100 the full control effect
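Rhodamine-labelled pBACH1 10-mer (100 nM) bound to BRCT domain (100 nM) at pH 7.3; compounds incubated 12 min room temperature, polarization read. Free peptide defines full inhibition; unlabelled decapeptide titrated as control.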
BRCT PPI green: BRCA1 BRCT-phosphoprotein interaction inhibition | AID 875 | P38398 | BRCA1 BRCT-phosphopeptide binding, green fluorescence polarization | Potency, µM (top dose mostly 76.9 µM), without a hit: top-dose activity change, negative = inhibition, most hits filed as inhibitors | actives 0.05% (n = 75,000);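 further: potency means the concentration at half of the fitted maximal effect; plate controls were peptide without protein for full effect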
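Compounds were incubated for 12 min at room temperature with a complex of 100 nM fluorescein-tagged pBACH1 decapeptide and 250 nM His-tagged BRCT protein. Buffer was phosphate pH 7.3 with EDTA, DTT and Tween 20. Disruption of binding lowers the polarization signal.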
HEK293 cAMP ctrl: raises cAMP in parental HEK293 cells, TSHR agonist counter-screen; actives 2.5% (n = 73,000); Potency, µM (series often up to 57.1 µM), inactives show at the highest dose activation, actives largely listed as activators; parental HEK293 CNG cAMP sensor, membrane potential fluorescence; further: potency means the concentration at half of the fitted maximal effect; % of control where 0% means no effect; nearly all actives have a fitted effect of over 55% in size
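Parental HEK 293 cells stably expressing a cAMP-gated CNG channel were loaded with membrane potential dye containing 100 uM RO 20-1724 for 60 min. Compound added for 30 min; depolarization read as fluorescence intensity at 590 nm.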
* marks the source's active call; other numbers are inactive results; i = inactive; u = inconclusive; x = no result shown; ! = not active in a repeat; [ ] = remark or other dose. In the library only some 3.2% were active in any assay of this set; here they are far more common. Unless noted, the call rests on the fitted dose curve; in most records, active means well fitted curve in the direction sought with a large enough effect; inconclusive means small, poorly fitted or top-dose-only effect, or another doubt; inactive means no such curve, though single readings can be large; an effect the other way counts as inactive or inconclusive.

SMILES	TsaE inh	TSHR ag	DNA Pol III inh	BRCT inh red	BRCT PPI green	HEK293 cAMP ctrl
COCCNc1nc(C)nc2c1nc(-c1ccccc1)n2CCN1CCCCC1	i	u	-7%	0%	-3%	u
CCOc1ccccc1N(CC(=O)Nc1ccc2c(c1)OCCO2)S(C)(=O)=O	i	x	-11%	1%	-1%	5%
O=C1c2ccccc2N2C(=O)c3ccccc3C2N1Cc1ccco1 (configuration not stated)	i	u	-6%	-1%	5%	25µM*
COc1ccc(OC)c(C(=O)COC(=O)c2c(OC)cccc2OC)c1	i	2%	-11%	0%	-1%	6%
COCCNS(=O)(=O)c1ccc(OCC(=O)OC)c(Cl)c1	i	20µM*	-6%	0%	1%	10%
O=C1OC(Nc2nccs2)c2ccccc21 (configuration not stated)	i	-1%[11.4 µM]	2%	1%	0%	2%
O=C(O)c1cc2c(cc1S(=O)(=O)O)[C@H]1[C@@H]([C@H]3[C@H]2[C@@]2(Cl)C(Cl)=C(Cl)[C@]3(Cl)C2(Cl)Cl)[C@]2(Cl)C(Cl)=C(Cl)[C@@]1(Cl)C2(Cl)Cl	i	2%[11.4 µM]	-2%[11.4 µM]	-6%[15.4 µM]	-5%[15.4 µM]	9%[11.4 µM]
COc1ccc(N2C(=O)CC(Cc3ccccc3)C2=O)cc1 (configuration not stated)	i	x	2%	2%	1%	0%
O=C(Nc1ccccc1Cl)N1CCN(c2ccc3nnc(-c4ccccc4)n3n2)CC1	i	-1%	-13%	-3%	5%	3%
COc1ccc2[nH]c(=O)c(CN(C(C)=O)c3cccc(C)c3)cc2c1	i	0%	-3%	0%	-2%	7%
CC(=O)c1sc(NC(=O)C=C(C)C)nc1C	i	-5%	-4%	-1%	0%	2%
O=C(CCN1CCN(c2ccc(Cl)cc2)CC1)Nc1ccccc1F	i	u	-6%	-2%	-3%	25µM*
c1ccc(-c2c3ccccc3nc3[nH]c4ccccc4c23)cc1	i	u	-4%	-4%	0%	10µM*
O=C(CSc1ncc(-c2ccccc2)n1-c1ccccc1)NCc1ccco1	i	u	1%	-3%	-3%	32µM*
O=C(Nc1ccc(Cl)cc1)N1CCN(c2ccc3nnc(-c4ccc(F)cc4)n3n2)CC1	x	u	x	0%	2%	25µM*
COc1ccc(OC)c(NC(=O)CSCc2cnn(-c3ccccc3)c2-n2cccc2)c1	i	u	2%	-1%	0%	25µM*
Cc1cc(C)c2c(CN3CCN(Cc4ccc5c(c4)OCO5)CC3)cc(=O)oc2c1	i	-38%	-6%	1%	-3%	-7%
Cc1nc2ccccc2c(=O)n1/N=C/c1c(O)ccc2oc3c(c12)CCCC3	i	u	-10%	0%	0%	16µM*
Cc1ccc(S(=O)(=O)Nc2cccc(-c3cn4ccsc4n3)c2)cc1	i	56%	6%	0%	1%	21%
CCOC(=O)c1ccc(N2C(=O)C3CC=CCC3C2=O)cc1 (configuration not stated)	i	9%	-6%	0%	0%	-9%
CCCC[C@@H]1C[C@H]1C(NC(=O)c1ccco1)c1ccccc1 (some centres not stated)	i	u	-6%	1%	0%	16µM*
O=C(c1ccccc1C(=O)N1CCN(c2ccccc2F)CC1)N1CCN(c2ccccc2F)CC1	i	u	-1%	1%	-1%	16µM*
COc1cccc(C2C(C#N)=C(N)OC(C(C)(C)C)=C2C#N)c1 (configuration not stated)	i	-14%	1%	-2%	-4%	0%
Cc1ccc(OCc2nnc(SCc3nc4ccccc4[nH]3)n2Cc2ccco2)cc1	i	u	2%	0%	7%	32µM*
O=C(CC1CCCC1)NCCc1cn2ccccc2n1	i	u	0%	1%	-2%	u
SMILES	TsaE inh	TSHR ag	DNA Pol III inh	BRCT inh red	BRCT PPI green	HEK293 cAMP ctrl
COC(=O)C1(Cc2ccccc2)C2c3cc(C(=O)N4CCCC4)n(Cc4ccc(OC(F)(F)F)cc4)c3CC2CN1C(=O)c1ccccc1 (configuration not stated)	i	u	-22%	0%	-1%	1.3µM*
COc1cccc([C@@H]2Oc3ccc(OC)cc3/C(=N/O[C@@H](C)CN3CCCc4nc(C)c(C)cc43)[C@@H]2O)c1	x	u	x	0%[15.4 µM]	-1%[15.4 µM]	4µM*
Cc1ccc2c(c1)cc(CN(Cc1cccs1)C(=O)c1ccco1)c1nnnn12	i	u	-5%	0%	1%	16µM*
COC(=O)c1ccc(CSc2nnc(SCc3ccc(C(=O)OC)o3)s2)o1	i	u	-2%	-2%	1%	u
Cc1ccccc1OCC(=O)OC(C)CN1CCN(C)CC1 (configuration not stated)	i	0%	5%	1%	0%	9%
CN(C)c1ccc(N=NS(=O)(=O)O)cc1	i	u	-13%	0%	3%	10µM*
Cc1cc(-c2ccc(N=Nc3ccc4c(S(=O)(=O)O)cc(S(=O)(=O)O)c(N)c4c3O)c(C)c2)ccc1N=Nc1ccc2c(S(=O)(=O)O)cc(S(=O)(=O)O)c(N)c2c1O	79µM*	-30%	7.9µM*	u	32µM*	-19%
FC(F)(F)c1cc(CO[C@H]2CCCN[C@H]2c2ccccc2)cc(C(F)(F)F)c1	i	u	-13%	1%	2%	20µM*
Cc1ccc(-c2csc3ncn(/N=C/N(C)C)c(=O)c23)o1	i	1%	-1%	-1%	-1%	2%
O=C1c2ccccc2NC(c2ccco2)N1O (configuration not stated)	i	-8%	-4%	0%	-1%	-3%
c1ccc(-n2cnnc2SCc2nc3ccccc3s2)cc1	i	3%	-2%	1%	0%	-1%
c1cc(C(c2nnnn2C2CCCC2)N2CCOCC2)ccn1 (configuration not stated)	i	-9%	-3%	1%	-2%	7%
Cn1c(SCc2c(Cl)cccc2Cl)nnc1-c1cccs1	i	u	-8%	-1%	-1%	13µM*
O=C(CCc1ccccc1)Nc1c(F)c(F)c(F)c(F)c1F	i	u	-20%	0%	-6%	16µM*
O=C1C2C3C=CC(CO)(O3)C2C(=O)N1c1ccccc1-c1ccccc1 (configuration not stated)	u	10%[11.4 µM]	6%[11.4 µM]	0%	-3%	10%[11.4 µM]
NC(=O)CCn1nc(-c2ccccc2)c2ccccc2c1=O	i	-8%	-1%	-1%	-3%	7%
CCCn1nnc(NC(=O)c2ccccc2Br)n1	i	1%	-4%	0%	0%	0%
